From the supplement of paper PMC6555819

Tests used:
Assay in all cases: PBM binding z-score (relative to random genomic background probes); higher = stronger binding; sequences stand for … in GC…GCGATTGACAGCGTAGAATGAAGG
[1] = tested on: FXR:RXRa (NR concentration 270 nM, RXRa partner concentration 90 nM)
Procedure, shortened: (§1)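 Custom Agilent 4×180K protein-binding microarrays carried double-stranded probes, each with a 34-nt variable region. These regions held direct-repeat seeds, single-nucleotide variants, half-site ablations and random human genomic background sequences. Ligand-free nuclear receptor dimers were incubated on the arrays for 1 h, antibodies against each partner (one per run) detected binding, and scanned fluorescence was regression-normalized. Binding z-scores take the random background probes as reference.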

[2] = tested on: LXRa:RXRa (NR concentration 270 nM, RXRa partner concentration 90 nM)
Procedure, shortened: as §1

[3] = tested on: LXRa homodimer (NR concentration 270 nM)
Procedure, shortened: as §1

[4] = tested on: LXRb:RXRa (NR concentration 270 nM, RXRa partner concentration 90 nM)
Procedure, shortened: as §1

[5] = tested on: LXRb homodimer (NR concentration 270 nM)
Procedure, shortened: as §1

[6] = tested on: PPARa:RXRa (NR concentration 270 nM, RXRa partner concentration 90 nM)
Procedure, shortened: as §1

[7] = tested on: PPARg:RXRa (NR concentration 180 nM, RXRa partner concentration 90 nM)
Procedure, shortened: as §1

[8] = tested on: PPARg:RXRa 270nM:90nM, anti-RXR (NR concentration 270 nM, RXRa partner concentration 90 nM)
Procedure, shortened: as §1

[9] = tested on: PPARg:RXRa 30nM:10nM, anti-RXR (NR concentration 30 nM, RXRa partner concentration 10 nM)
Procedure, shortened: as §1

[10] = tested on: PPARg:RXRa 90nM:30nM, anti-RXR (NR concentration 90 nM, RXRa partner concentration 30 nM)
Procedure, shortened: as §1

[11] = tested on: PPARg:RXRa DBDmut IVT, anti-RXR (DBD mutation: RXRa K156A/R161A, NR concentration 270 nM, RXRa partner concentration 90 nM)
Procedure, shortened: as §1

[12] = tested on: PPARg:RXRa IVT, anti-PPARg (NR concentration 270 nM, RXRa partner concentration 90 nM)
Procedure, shortened: as §1

[13] = tested on: PPARg DBDmut:RXRa IVT, anti-PPARg (DBD mutation: PPARg1 K132A/R137A, NR concentration 270 nM, RXRa partner concentration 90 nM)
Procedure, shortened: as §1

[14] = tested on: PPARg DBDmut IVT, anti-PPARg (DBD mutation: PPARg1 K132A/R137A, NR concentration 270 nM)
Procedure, shortened: as §1

[15] = tested on: PPARg homodimer (NR concentration 180 nM)
Procedure, shortened: as §1

[16] = tested on: PXR:RXRa (NR concentration 270 nM, RXRa partner concentration 90 nM)
Procedure, shortened: as §1

[17] = tested on: PXR homodimer (NR concentration 270 nM)
Procedure, shortened: as §1

[18] = tested on: RARa:RXR (NR concentration 270 nM, RXRa partner concentration 90 nM)
Procedure, shortened: as §1

[19] = tested on: RARa homodimer (NR concentration 270 nM)
Procedure, shortened: as §1

[20] = tested on: RARb:RXRa (NR concentration 270 nM, RXRa partner concentration 90 nM)
Procedure, shortened: as §1

Sequence	PBM binding z-score [1]	PBM binding z-score [2]	PBM binding z-score [3]	PBM binding z-score [4]	PBM binding z-score [5]	PBM binding z-score [6]	PBM binding z-score [7]	PBM binding z-score [8]	PBM binding z-score [9]	PBM binding z-score [10]	PBM binding z-score [11]	PBM binding z-score [12]	PBM binding z-score [13]	PBM binding z-score [14]	PBM binding z-score [15]	PBM binding z-score [16]	PBM binding z-score [17]	PBM binding z-score [18]	PBM binding z-score [19]	PBM binding z-score [20]
ACTAGCAGGCCAAGTTTGGGCCACTCAAACAAAG	-0.478	-0.716	-0.865	-0.61	-1.23	-0.243	-0.254	-0.685	-0.785	-0.814	0.654	0.241	-1.11	-0.696	-1.66	-0.855	-0.899	-0.593	-1.32	0.466
ATCTCTAGGTAAGTCTCAGTTCAGTGAAGAACGC	0.588	0.489	0.754	0.383	1.26	0.246	-0.297	0.387	0.236	0.632	1.77	1.38	1.04	1.5	1.22	1.23	2.14	0.749	1.44	0.564
AGTCAAAGTTCAGGTCGAGGTAACGTAAAGCACG	4.82	4.08	1.87	2.47	0.819	3.6	4.74	4.74	2.07	3.97	-0.195	2.16	0.434	0.251	2.76	3.53	2.14	3.43	1.49	4.47
GCTTTCGGGTCAAAGGTTATAGCATGAATAGAAT	7.21	5.74	0.496	5.58	0.746	6.76	11.3	9.26	8.67	10	3.82	5.81	1.23	1.1	1.81	5.89	0.475	8.07	1.08	4.59
TCTTGTAGATCATCAGGTTAAGAAAGCTGGCCAA	0.48	0.703	0.27	0.642	-0.0532	0.993	-0.352	1.6	2.71	1.98	2.18	1.18	1.16	0.736	0.119	0.47	-0.117	0.63	0.422	0.398
CGAACTAGGTCAGAACAGAACAGTGAAGGATGAT	0.766	0.278	-0.166	0.401	-0.644	2.7	5.43	4.46	1.89	3.74	7.54	7.16	1.34	0.4	0.811	-0.0344	0.00344	0.194	-0.0462	2.8
CCGACTGGGGCAAAGGGTACCATACTCAGTACGA	-0.124	-0.144	-0.41	0.194	-1.06	3.81	8.34	7.63	6.97	8.88	3.56	4.9	-0.131	-0.788	1.03	-0.113	-0.353	0.544	-0.388	1.11
AGAATGAGGTAAAGATCAGGGAAACAGAATACAT	0.438	0.311	-0.176	0.517	-0.108	0.991	2	2.05	0.928	1.67	1.72	1.73	1.8	0.935	0.296	0.125	0.151	0.265	0.446	0.258
AGAACGAGGGCACCCTGAGTTGATAGCAGAGTAG	0.236	0.52	-0.169	-0.0951	-0.924	1.6	1.55	1.27	0.134	0.693	3.24	2.84	0.579	-0.333	0.0786	1.29	0.283	0.732	-0.996	2.16
ATGTCTAGGTAAAAGTTCAGTGAATCCCGAGGAT	0.745	1.33	1.16	0.843	0.542	3.76	7.03	6.9	5.57	7.4	1.33	3.13	0.931	0.765	1.17	1.87	1.49	1.77	0.698	2.39
TCGAGTTGGTTACCAATGGGGCATTCAGCTTTCT	-0.51	-0.505	-1.1	-0.17	-0.988	-0.0256	-0.676	0.352	0.536	0.652	0.424	-0.405	-1.9	-0.375	-1.66	-0.425	-0.63	-0.69	-1.31	-0.219
GCTTGTAGATCAAGGTTAAGCAAGACTAAGCTAA	0.263	0.428	-0.624	0.0406	-0.925	1.77	1.05	1.94	0.405	1.6	1.5	1.36	-0.46	-0.377	0.0849	0.191	-0.43	1.07	-0.348	0.844
CGTCCAAGGTCACTGCTAGGTCAGTGAAAGCATT	6.69	5.11	1.49	4.28	0.283	5.14	4.7	5.1	1.92	3.94	3.59	4.59	-0.128	0.266	3.91	4.72	1.09	5.65	0.316	5.42
CCTAGTTGGTCGGGAGGTCACACACCGGATATGA	3.79	3.32	2.67	3.48	1.04	3.89	2.12	2.73	0.776	2.07	-0.134	1.89	0.253	0.694	3.59	4.29	2.4	4.55	2.58	3.47
